Reference: PubChem BioAssay (EPA / NIEHS)
Records with an inconclusive call do not appear. Active and inactive are the calls of the source. The calls were made as follows, unless noted: active = hit-call score of the fitted dose curve at least 0.9, where 1 is the maximum; inactive = score below 0.9.

Assays:
[1] = CCTE_Harrill_HTTr_Viability_MCF7: CCTE's 6-hour Cell Viability Assessment for the High-Throughput Transcriptomics (HTTr) Platform, in MCF-7 cells cultured in DMEM + 10% fetal bovine serum, Harrill Lab (AID 2284010)
Summary of the method: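 Cells were dosed with chemicals in an eight-point dilution series, imaged 6 hours later for propidium iodide uptake, and the endpoint was analyzed by bidirectional fitting against DMSO as negative control.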

[2] = CCTE_Harrill_HTTr_Apoptosis_MCF7: CCTE's 6-hour Apoptosis Assessment for the High-Throughput Transcriptomics (HTTr) Platform, in MCF-7 cells cultured in DMEM + 10% fetal bovine serum, Harrill Lab (AID 2284011)
Summary of the method: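 Read-out: CellEvent Caspase 3/7 Green signal by high content imaging, gain-of-signal indicating apoptosis. MCF-7 cells, DMEM + 10% FBS, eight-point dilution series, 6 h exposure. Curves fitted bidirectionally relative to DMSO negative control.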

[3] = CCTE_Harrill_HTTr_CellCount_MCF7: CCTE's Cell Proliferation Assessment for the High-Throughput Transcriptomics (HTTr) Platform, Harrill Lab (AID 2284012; active = hit-call score of the fitted dose curve at least 0.9, where 1 is the maximum;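 also: count of Hoechst-stained nuclei per well by high-content imaging in MCF-7 cells; cells exposed to compound for six hours; intended direction is loss of nuclei count meaning fewer cells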)
Summary of the method: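 Chemicals in eight-point dilution series are added to MCF-7 cells for six hours, nuclei are stained with Hoechst and imaged, and per-well nuclei counts are fitted in both directions relative to DMSO controls.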

[4] = CCTE_Shafer_MEA_acute_firing_rate_mean: CCTE's Neural Acute Assay for Mean Firing Rate, Shafer Lab (AID 2284009);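 also: analyzed for loss of signal so actives lower firing rate relative to DMSO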
Summary of the method: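 Percent change in well-mean firing rate was derived from extracellular spikes detected at 8x rms noise (300-5000 Hz band-pass) before and after a 40-min compound exposure. Cultures were primary rat cortical neurons, tested at 0.03-40 uM.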

[5] = CCTE_Shafer_MEA_acute_burst_number: CCTE's Neural Acute Assay for Single-Electrode Bursts, Shafer Lab (AID 2284013)
Summary of the method: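 Spontaneous network activity of primary rat cortical neurons was recorded extracellularly on microelectrode arrays at 37 C, with 40-min periods before and during exposure to 0.03-40 uM compound on DIV 13 or 15.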

[6] = CCTE_Shafer_MEA_acute_burst_duration_mean: CCTE's Neural Acute Assay for Mean Burst Duration, Shafer Lab (AID 2284014);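 also: hits are decreases in mean burst duration relative to DMSO controls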
Summary of the method: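 Read-out is the per-well percent change in mean burst duration (first to last spike within a single-electrode burst) between 40-min recordings before and after compound. Cultures were primary rat cortical neurons on MEAs, dosed at 0.03-40 uM on DIV 13 or 15.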

[7] = CCTE_Shafer_MEA_acute_interburst_interval_mean: CCTE's Neural Acute Assay for Mean Interburst Interval, Shafer Lab (AID 2284016);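 also: percent change of mean interburst interval versus each well's own pre-dose baseline; curves fitted for decrease in interburst interval relative to DMSO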
Summary of the method: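 Primary rat cortical neurons on 16-electrode MEA wells were recorded 40 min at baseline on DIV 13 or 15, then 40 min after compound (0.03-40 uM), at 37 C. Value is percent change in mean interburst interval per well, DMSO as negative control.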

[8] = CCTE_Shafer_MEA_acute_burst_percentage_mean: CCTE's Neural Acute Assay for Percentage of Spikes in a Burst, Shafer Lab (AID 2284017);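 as to AC50: curve fitted for loss of signal so potency reflects decreased burst percentage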
Summary of the method: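 Primary rat cortical neurons on 16-electrode MEA wells; 40 min baseline recorded at DIV 13 or 15, then 40 min after compound (0.03-40 uM) at 37 C. Well-mean fraction of spikes in single-electrode bursts; percent change from baseline, DMSO as negative control.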

[9] = CCTE_Shafer_MEA_acute_burst_percentage_std: CCTE's Neural Acute Assay for Standard Deviation of Burst Percentage, Shafer Lab (AID 2284018);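 also: fitted in the negative direction so actives lower burst percentage SD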
Summary of the method: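 Value is percent change from baseline in the across-electrode SD of spikes-in-bursts percentage, wells with >/= 10 active electrodes. Acute 40-min exposure to 0.03-40 uM on DIV 13 or 15 rat cortical cultures, recorded at 37 C after 40-min baseline.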

[10] = CCTE_Shafer_MEA_acute_per_network_burst_spike_number_mean: CCTE's Neural Acute Assay for Average Number of Spikes in a Network Burst, Shafer Lab (AID 2284019)
Summary of the method: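 Read-out is mean spike count per network burst, taken as percent change between a 40-min pre-exposure and a 40-min post-exposure recording per well. Rat primary cortical neurons on MEAs at 37 C, DIV 13 or 15; compounds at 0.03-40 uM.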

COc1cc(OC)nc(NC(=O)NS(=O)(=O)Nc2ccccc2C(=O)N(C)C)n1
outcome [1]: inactive

O=C(NO)c1ccccc1
outcome [1]: inactive
outcome [2]: inactive
outcome [3]: inactive

CCCCc1oc2ccccc2c1C(=O)c1cc(I)c(OCCN(CC)CC)c(I)c1
AC50 [4]: 8.87 µM (active)
outcome [1]: inactive
outcome [3]: inactive
outcome [5]: inactive
outcome [6]: inactive
outcome [7]: inactive
outcome [8]: inactive
outcome [9]: inactive
outcome [10]: inactive

C=C(c1ccc(C(=O)O)cc1)c1cc2c(cc1C)C(C)(C)CCC2(C)C
outcome [1]: inactive

CCCCCCCCCCCC
outcome [4]: inactive
outcome [1]: inactive
outcome [3]: inactive
outcome [5]: inactive
outcome [6]: inactive
outcome [7]: inactive
outcome [8]: inactive
outcome [9]: inactive
outcome [10]: inactive

Nc1ccc(O)c(C(=O)O)c1
outcome [1]: inactive

CN(C)CCOC(c1ccccc1)c1ccccc1
AC50 [4]: 4.98 µM (active)
outcome [1]: inactive
AC50 [5]: 3.11 µM (active)
outcome [6]: inactive
AC50 [7]: 7.21 µM (active)
AC50 [8]: 5 µM (active)
outcome [9]: inactive
outcome [10]: inactive

NS(=O)(=O)O
outcome [1]: inactive

O=C1NS(=O)(=O)c2ccccc21
AC50 [4]: 0.00978 µM (active)
outcome [1]: inactive
outcome [3]: inactive
AC50 [5]: 0.003 µM (active)
outcome [6]: inactive
outcome [7]: inactive
outcome [8]: inactive
outcome [9]: inactive
outcome [10]: inactive

Cc1ccc(N=Nc2c(O)ccc3ccccc23)c(C)c1
outcome [1]: inactive

CC1=NN(c2ccccc2)C(=O)C1
outcome [1]: inactive

O=S(=O)(O)c1ccccc1
outcome [1]: inactive

CC(C)[C@@H]1CC[C@@H](C)C[C@H]1O
outcome [1]: inactive

c1cc2cccc3c4cccc5cccc(c(c1)c23)c54
outcome [1]: inactive
outcome [2]: inactive

CCCCC=O
outcome [4]: inactive
outcome [1]: inactive
outcome [3]: inactive
outcome [5]: inactive
outcome [6]: inactive
outcome [7]: inactive
outcome [8]: inactive
outcome [9]: inactive
outcome [10]: inactive
